Structures are written as SMILES. Several values for one entry are separate records, joined by “and”; a condition that tells them apart may be missing. Identical values can stand only once. Inconclusive results are not listed. Activity calls are given as the source filed them. Rule for the calls, unless noted: active = hit-call score of the fitted dose curve at least 0.9, where 1 is the maximum; inconclusive = response in the unintended direction; inactive = score below 0.9.

For 28 compounds, outcome and AC50 results are on record in PubChem BioAssay (EPA / NIEHS).

A short description of experiment [1]: TOX21_TR_RXR_BLA_Antagonist_Followup_viability: Viability Assessment in the Tox21 Thyroid Hormone Receptor beta Retinoid X Receptor alpha (RXRa) Antagonism Beta-lactamase (BLA) Follow-Up Assay (AID 2283979). A digest of the protocol:
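RXRa-bla HEK293T cells (2,500/well, phenol red-free DMEM, 2% charcoal-stripped FBS) were attached 5 h, then exposed to compounds at 11 concentrations in triplicate for 16 h at 37C. Viability measured by CellTiter-Glo ATP luminescence, bidirectional fitting versus DMSO.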

Experiment [2] has as its target Nucleoli Translocation, AR (gene 367) (UniProt P10275). Briefly: UPITT_HCI_U2OS_AR_TIF2_Nucleoli_Antagonist: University of Pittsburgh U2OS Androgen Receptor-Transcriptional Intermediary Factor 2 (AR-TIF2) Antagonism High Content Imaging Assay for Nucleoli Translocation (AID 2283997). A digest of the protocol: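 Compounds are added at 20 uM final concentration in 0.2% DMSO to U2OS cells carrying AR-RFP and TIF2-GFP fusions. Nucleolar AR-RFP fluorescence is then quantified by automated imaging. Antagonism is fitted positively against DHT baseline.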

The target is the same in experiment [3]. Briefly: UPITT_HCI_U2OS_AR_TIF2_Nucleoli_Agonist: University of Pittsburgh U2OS Androgen Receptor-Transcriptional Intermediary Factor 2 (AR-TIF2) Agonism High Content Imaging Assay for Nucleoli Translocation (AID 2283998). A digest of the protocol: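 U2OS cells expressing RFP-tagged human AR and GFP-tagged TIF2; red fluorescence in nucleoli quantified by high-content imaging. Primary screen at 20 uM final (0.2% DMSO); concentration-response 0.195–50 uM (0.5% DMSO), fitted upward versus DMSO.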

Experiment [4] is described as follows: CCTE_Harrill_HTTr_Viability_PRF_DMEM_24hr: (Pilot) CCTE's 24-hour Cell Viability Assessment for the High-Throughput Transcriptomics (HTTr) Platform, in MCF-7 cells cultured in phenol red-free DMEM + 10% charcoal-stripped fetal bovine serum, Harrill Lab (AID 2283980; active = hit-call score of the fitted dose curve at least 0.9, where 1 is the maximum; inactive = score below 0.9). Summed up:
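Propidium iodide exclusion imaged at 24 h after dosing scores viability; cells were MCF-7 grown in phenol red-free DMEM plus 10% charcoal-stripped serum, tested in eight concentrations, fitted in both directions against DMSO.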

A short description of experiment [5]: CCTE_Harrill_HTTr_Apoptosis_DMEM_6hr: (Pilot) CCTE's 6-hour Apoptosis Assessment for the High-Throughput Transcriptomics (HTTr) Platform, in MCF-7 cells cultured in DMEM + 10% fetal bovine serum, Harrill Lab (AID 2283981; active = hit-call score of the fitted dose curve at least 0.9, where 1 is the maximum; inactive = score below 0.9). The source says: This is a cell-based assay that evaluates apoptosis using high content imaging to evaluate activation of caspase-3/7 using the CellEvent Caspase 3/7 Green detection reagent in 384-well format.One of seven assay components measured from the CCTE_Harrill_HTTr_Apoptosis assay. This was part of a pilot experiment. This is a cell-based assay that evaluates apoptosis in MCF-7 cells cultured in DMEM + 10% fetal bovine serum. High content imaging is used to evaluate activation of caspase-3/7 using the CellEvent Caspase 3/7 Green detection reagent. Measurements are taken at 6 hours after chemical dosing in 384-well format.The assay component endpoint CCTE_Harrill_HTTr_Apoptosis_DMEM_6hr was analyzed with bidirectional fitting relation to DMSO as the negative control and baseline of activity. Using a type of viability reporter, gain-of-signal activity can be used to evaluate activation of caspase-3/7 using the CellEvent Caspase 3/7 Green detection reagent to understand changes in apoptosis. To generalize the intended target to other relatable targets, this assay endpoint is annotated to cell cycle, where the subfamily is apoptosis.
Chemicals were tested in MCF7 cells in an eight point dilution series with a six hour exposure duration.

Experiment [6] in a line: CCTE_Harrill_HTTr_Apoptosis_DMEM_12hr: (Pilot) CCTE's 12-hour Apoptosis Assessment for the High-Throughput Transcriptomics (HTTr) Platform, in MCF-7 cells cultured in DMEM + 10% fetal bovine serum, Harrill Lab (AID 2283982; active = hit-call score of the fitted dose curve at least 0.9, where 1 is the maximum; inactive = score below 0.9). A digest of the protocol: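 Caspase-3/7 activity was measured by high-content imaging (CellEvent Caspase 3/7 Green) after a 12-hour exposure of MCF-7 cells grown in DMEM with 10% FBS. Eight-point concentration series, fitted bidirectionally against vehicle.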

The nature of experiment [7]: CCTE_Harrill_HTTr_Apoptosis_DMEM_24hr: (Pilot) CCTE's 24-hour Apoptosis Assessment for the High-Throughput Transcriptomics (HTTr) Platform, in MCF-7 cells cultured in DMEM + 10% fetal bovine serum, Harrill Lab (AID 2283983; active = hit-call score of the fitted dose curve at least 0.9, where 1 is the maximum; inactive = score below 0.9). Summed up:
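Caspase-3/7 activity read by high-content imaging (CellEvent Green reagent) 24 h after dosing. MCF-7 cells grown in DMEM with 10% FBS received an eight-point concentration series; fits were bidirectional versus DMSO.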

Experiment [8] is described as follows: CCTE_Harrill_HTTr_Apoptosis_PRF_DMEM_6hr: (Pilot) CCTE's 6-hour Apoptosis Assessment for the High-Throughput Transcriptomics (HTTr) Platform, in MCF-7 cells cultured phenol red-free DMEM + 10% charcoal-stripped fetal bovine serum, Harrill Lab (AID 2283984; active = hit-call score of the fitted dose curve at least 0.9, where 1 is the maximum; inactive = score below 0.9). Summed up:
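Caspase-3/7 activity (CellEvent Green) read by high-content imaging 6 h after dosing, eight concentrations. Cells: MCF-7, phenol red-free DMEM with 10% charcoal-stripped serum. Curves fit both directions against DMSO.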

A short description of experiment [9]: CCTE_Harrill_HTTr_Apoptosis_PRF_DMEM_24hr: (Pilot) CCTE's 24-hour Apoptosis Assessment for the High-Throughput Transcriptomics (HTTr) Platform, in MCF-7 cells cultured in phenol red-free DMEM + 10% charcoal-stripped fetal bovine serum, Harrill Lab (AID 2283986; active = hit-call score of the fitted dose curve at least 0.9, where 1 is the maximum; inactive = score below 0.9). Summed up:
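Eight concentrations tested for 24 h on MCF-7 grown in charcoal-stripped serum, phenol red-free DMEM. High content imaging of CellEvent Caspase 3/7 Green signal gives apoptosis read-out, fitted both ways relative to DMSO.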

Another experiment relates to DIO1 (gene 1733). Briefly: CCTE_GLTED_hDIO1: CCTE's human Deiodinase 1 (DIO1) Inhibition Assay, Great Lakes Toxicology and Ecology Division (GLTED) Lab (AID 2283987).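 Note: isolated human DIO1 enzyme in a cell-free setup rather than cells; enzyme activity read as free iodide liberated from substrate via Sandell-Kolthoff colorimetry.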 The protocol: CCTE_GLTED_hDIO1 is a cell-free, single-readout assay designed to test the inhibitory activity of chemicals toward human iodothyronine Deiodinase type 1 (DIO1) enzyme. Enzyme is incubated in presence of test chemical for 3 hours during which uninhibited enzyme liberates free iodide from substrate. Free iodide is measured in a second step using the Sandell-Kolthoff method.CCTE_GLTED_hDIO1 is the assay component measured from the CCTE_GLTED_hDIO1 assay. It is designed to make measurements of enzyme activity, a form of enzyme reporter, as detected with absorbance signals by spectrophotometry.Data from the assay component CCTE_GLTED_hDIO1 was analyzed into 1 assay endpoint. This assay endpoint, CCTE_GLTED_hDIO1, was analyzed in the positive analysis fitting direction relative to DMSO as the negative control and baseline of activity. Using a type of enzyme reporter, loss-of-signal activity can be used to understand changes in the enzymatic activity as they relate to the gene DIO1. Furthermore, this assay endpoint can be referred to as a primary readout, because the performed assay has only produced 1 assay endpoint. To generalize the intended target to other relatable targets, this assay endpoint is annotated to the 'deiodinase' intended target family, where the subfamily is 'deiodinase Type 1'.
[…] assay, developed at Great Lakes Toxicology and Ecology Division (GLTED) within the EPA's Center for Computational Toxicology and Exposure (CCTE), is designed to test the chemicals' ability to inhibit DIO1. Assay is based on iodide release measured by the Sandell-Kolthoff method and is run in 96-well plate format with assay plates run in triplicate (n=3). The method used for the deiodinase assay was largely based on Renko et al. (2012, 2015). These works describe the utilization of the SK reaction to measure deiodinase-liberated iodide in a 96-well-plate format. […]

Nucleoli Translocation, AR (gene 367), sequence (P10275 whole entry, looked up, the tested form may be a part): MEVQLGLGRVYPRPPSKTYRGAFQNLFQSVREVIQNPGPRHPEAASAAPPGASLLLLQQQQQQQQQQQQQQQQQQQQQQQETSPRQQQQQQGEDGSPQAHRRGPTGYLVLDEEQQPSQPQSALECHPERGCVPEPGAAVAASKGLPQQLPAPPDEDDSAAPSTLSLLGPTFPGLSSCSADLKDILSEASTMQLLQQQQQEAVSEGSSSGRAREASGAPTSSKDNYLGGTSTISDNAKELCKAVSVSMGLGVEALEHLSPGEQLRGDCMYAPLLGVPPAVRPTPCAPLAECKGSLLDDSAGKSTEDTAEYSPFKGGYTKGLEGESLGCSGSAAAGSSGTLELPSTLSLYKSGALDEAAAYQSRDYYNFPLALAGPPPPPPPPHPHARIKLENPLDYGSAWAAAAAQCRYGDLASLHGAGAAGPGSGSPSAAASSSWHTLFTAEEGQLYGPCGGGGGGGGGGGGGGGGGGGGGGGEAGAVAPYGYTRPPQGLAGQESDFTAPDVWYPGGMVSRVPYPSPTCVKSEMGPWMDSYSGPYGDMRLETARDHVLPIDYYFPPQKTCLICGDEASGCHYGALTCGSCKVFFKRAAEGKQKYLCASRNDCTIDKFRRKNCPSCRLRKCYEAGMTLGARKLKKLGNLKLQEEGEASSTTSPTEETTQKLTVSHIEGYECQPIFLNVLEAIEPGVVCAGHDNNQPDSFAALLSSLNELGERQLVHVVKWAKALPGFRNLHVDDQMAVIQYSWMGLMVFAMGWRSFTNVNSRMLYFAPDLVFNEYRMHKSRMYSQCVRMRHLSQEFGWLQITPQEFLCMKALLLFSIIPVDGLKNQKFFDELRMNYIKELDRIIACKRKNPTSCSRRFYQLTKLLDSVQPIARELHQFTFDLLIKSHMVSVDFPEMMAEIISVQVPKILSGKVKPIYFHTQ

For `Nc1nc(N)c2nc(CNc3ccc(C(=O)N[C@@H](CCC(=O)O)C(=O)O)cc3)cnc2n1`, in experiment [1], the call was inactive.
With `Cc1ccccc1Cl`, the outcome in [2] and in experiment [3] was inactive.
Take `CCOC(=O)C(C)(C)Oc1ccc(Cl)cc1`: the result in [4], in experiment [5], in experiment [6], in experiment [7], in experiment [8] and in [9] was inactive.
Consider `Cc1cc(=O)[nH]c(=S)[nH]1`, for which the AC50 with DIO1 (gene 1733) was 16.4 µM (active).
Consider `CCOc1ccc2c(c1)C(C)=CC(C)(C)N2`, for which the AC50 in experiment [2] was 50 µM (active). In addition, in experiment [3], the compound was classed as inactive.
As to `O=c1[nH]cc(F)c(=O)[nH]1`, the compound was called inactive in experiment [1].
Consider `Cc1cccc([N+](=O)[O-])c1C`, for which the call in experiment [2] was inactive.
For the compound `CC(C)(C)c1cc(O)c(C(C)(C)C)cc1O`, the call in [2] and in experiment [3] was inactive.
In the case of `O=C(O)Cc1ccccc1Nc1c(Cl)cccc1Cl`, the call in experiment [2] and in experiment [3] was inactive.
As for `Cc1ccc(C)c(C)c1`, the compound was called inactive in [2] and in [3].
For `COCCOCCOC`, the result in experiment [2] and in experiment [3] was inactive.
As for `COc1cc(/C=C/C(=O)CC(=O)/C=C/c2ccc(O)c(OC)c2)ccc1O`, the compound was called inactive in experiment [3].
For `Cc1ccc(N(C)C)cc1`, the compound was classed as inactive in experiment [2] and in [3].
On to `CCCCCCCCCCC`, for which, in experiment [2], the compound was called inactive.
For `COc1ccc(C)cc1N`, the compound was called inactive in [2].
As to `COc1ccc2c(c1)c(CC(=O)O)c(C)n2C(=O)c1ccc(Cl)cc1`, the result in experiment [3] was inactive.
`COc1cc(-c2nc(NC(=O)c3cc4cc(C)cc(C)c4n3CC(=O)O)sc2CCC2CCCCC2)c(OC)cc1Cl`: the concentration at half-maximal activity (AC50) in experiment [2] was 11.4 µM (active). In addition, the result in experiment [3] was inactive.
Turning to `Cc1ccc(C)c(O)c1C`, the compound was called inactive in [2] and in experiment [3].
On to `CN[C@H]1CC[C@@H](c2ccc(Cl)c(Cl)c2)c2ccc(S(N)(=O)=O)cc21`, for which the half-maximal activity concentration (AC50) was 50 µM (active) in experiment [2] and 12.8 µM (active) in experiment [3].
On to `COc1cc(C=O)ccc1O`, for which the compound was classed as inactive in experiment [2] and in experiment [3].
Turning to `CCCc1cc(=O)[nH]c(=S)[nH]1`, the AC50 in the experiment on DIO1 (gene 1733) was 3.82 µM (active) and 5.5 µM (active).
For the compound `Cc1nc(-c2ccc3c(c2)CCN(CCC2CCC(NC(=O)/C=C/c4ccc(F)cc4)CC2)CC3)no1` (stereo not drawn), the outcome in [2] and in experiment [3] was inactive.
As to `CC(=O)Oc1ccccc1C(=O)O`, in experiment [3], the result was inactive.
Take `CCCCC(CC)COC(=O)CC(C(=O)OCC(CC)CCCC)S(=O)(=O)O` (stereo not drawn): the half-maximal activity concentration (AC50) in the experiment with DIO1 (gene 1733) is 96.2 µM (active).
On to `CCCCCC(=O)O`, for which the outcome in experiment [3] was inactive.
As to `Cc1cccc(C)c1O`, the compound was called inactive in experiment [2] and in experiment [3].
On to `COc1ccc(S(=O)(=O)N2C(=O)[C@@](c3ccccc3OC)(N3C[C@H](O)C[C@H]3C(=O)N(C)C)c3cc(Cl)ccc32)c(OC)c1`, for which the compound was called inactive in [2] and in experiment [3].
As for `CNC(=O)[C@H]1O[C@@H](n2cnc3c(NCc4cc(Cl)ccc4OCc4cc(C)no4)ncnc32)[C@H](O)[C@@H]1N`, the compound was classed as inactive in experiment [2] and in experiment [3].
